# Bioassay records (PubChem)
# Shown are actives, neighbours in structure and some others; about 10% of the full set was active somewhere.
# HEK293 tox: HEK 293 cell cytotoxicity. HEK 293 viability, ATP luminescence (CellTiter-Glo), 48-72 h. Potency, µM (highest dose often 115 µM), for inactives: at the top dose activity change, negative = cytotoxicity, most hits filed as inhibitors. actives 6.6% (n = 94,000); further: nearly all actives have a fitted effect of over 60% in size
#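 HEK 293 cells seeded at 250 cells/well were exposed to compound for 48 or 72 hr at 37 degree Celsius. Viability taken as ATP content by CellTiter-Glo luminescence.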
# hNpr1 antagonist: human Npr1 receptor antagonism; P16066; HEK293 hNpr1 GloSensor cGMP, ANP-stimulated luminescence; Potency, µM (series often up to 46.3 µM), without a hit: top-dose activity change, negative = inhibition, most hits filed as inhibitors; actives 1.6% (n = 76,000); AID 1347048; calls by dose curve; further: nearly all actives have a fitted effect of over 60% in size
#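 HEK293 cells stably expressing human Npr1 and cGMP GloSensor pGS-40F, loaded 2 h with 2% GloSensor reagent, given compound 30 min at room temperature. Luminescence read before and 20 min after 0.1 nM hNppA.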
# GPT2 inh: GPT2 alanine aminotransferase inhibition; Q8TD30; Potency, µM (series often up to 57.7 µM), for inactives: top-dose activity change, negative = inhibition, most hits filed as inhibitors; Recombinant GPT2, coupled pyruvate oxidase/HRP Amplex Red fluorescence; actives 0.25% (n = 100,000); further: nearly all actives have a fitted effect of over 60% in size
#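 GPT2 10ng/uL, a-KG 250uM, L-Ala 2mM, HEPES pH7.5 + 0.0001% Tween; 30 min RT. Then Amplex mix (PO/HRP/ThPP), 30 min RT dark, fluorescence. AOA 50uM used as positive control.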
# FLuc inh: inhibitors of firefly (Photinus pyralis) luciferase | P08659 | purified P. pyralis luciferase, luminescence, biochemical | Potency, µM (doses to about 115 µM), usual class: inhibitors | actives 2.5% (n = 76,000); further: nearly all actives have a fitted effect of over 65% in size
# Target sequence (P08659 whole entry, looked up): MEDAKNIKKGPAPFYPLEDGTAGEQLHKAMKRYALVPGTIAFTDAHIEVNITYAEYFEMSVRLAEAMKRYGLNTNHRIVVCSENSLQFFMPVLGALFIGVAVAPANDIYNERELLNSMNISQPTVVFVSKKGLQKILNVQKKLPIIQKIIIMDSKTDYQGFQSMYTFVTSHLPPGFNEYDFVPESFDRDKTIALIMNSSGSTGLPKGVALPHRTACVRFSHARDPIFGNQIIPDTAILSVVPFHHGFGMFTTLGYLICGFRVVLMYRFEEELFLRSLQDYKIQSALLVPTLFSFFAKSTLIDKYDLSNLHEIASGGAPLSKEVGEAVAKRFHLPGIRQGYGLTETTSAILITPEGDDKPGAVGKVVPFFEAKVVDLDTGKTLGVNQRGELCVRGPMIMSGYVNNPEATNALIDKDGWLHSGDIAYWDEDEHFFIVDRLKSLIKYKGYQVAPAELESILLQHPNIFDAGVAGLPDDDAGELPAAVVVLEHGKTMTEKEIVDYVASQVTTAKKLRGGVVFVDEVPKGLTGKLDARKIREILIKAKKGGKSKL
#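 Purified P. pyralis luciferase (10nM final) in 50mM Tris acetate pH 7.5, 10mM Mg acetate, 0.01% Tween-20, 0.05% BSA with 10uM D-luciferin and 10uM ATP. Compounds titrated qHTS. Luminescence imaged on CCD.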
# 3T3 cytotox: kills NIH 3T3 cells; NIH 3T3 viability, CellTiter-Glo ATP luminescence, 48-72 h; Potency, µM (highest dose often 96.7 µM), without a hit: at the top dose activity change, negative = cytotoxicity, most hits filed as inhibitors; actives 4.3% (n = 94,000); AID 1345082; further: nearly all actives have a fitted effect of over 55% in size
#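 Cells were seeded at 400 per well, treated with pin-transferred compound, and kept 48 or 72 hr at 37 °C before CellTiter-Glo addition and luminescence imaging of cellular ATP.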
# * = called active by the depositor; i = inactive; ? = inconclusive; · = no result shown; ! = a repeat was not active; [ ] = remark or other dose. Unless noted, the call rests on the fitted dose curve; in most records, active means well fitted curve in the direction sought with a large enough effect; inconclusive means small, poorly fitted or top-dose-only effect, or another doubt; inactive means no such curve, though single readings can be large; an effect the other way counts as inactive or inconclusive. On the % scale 0 is the no-effect control and ±100 the full control effect; potency means the concentration at half of the fitted maximal effect.
SMILES,HEK293 tox,hNpr1 antagonist,GPT2 inh,FLuc inh,3T3 cytotox
Cc1ccccc1CN1CCC2(CC1)OC(=O)N(Cc1ccc(O)cc1)C2(C)c1ccccc1 (centres undefined),35µM*,-25%,-19%,i,32µM*
COc1ccc(C(=O)N2CCC3(CC2)OC(=O)N(Cc2ccc(O)cc2)C3(C)c2ccccc2)cn1 (centres undefined),?,-12%,-3%,i,?
COc1ccc(C2(C(=O)N3CCCC(CO)CCNC(=O)CC3)CC2)cc1 (centres undefined),-1%,3%,?,i,-3%
Cc1ccc(-n2nc(-c3c(C)nc4scc(CC(=O)NCc5ccco5)n4c3=O)cc2C)cc1,?,4%,-2%,i,-4%
COc1ccc(-c2noc([C@@H]3CCCN3C(=O)COc3cccc(C)c3)n2)cc1,?,-17%,5%,i,?
COc1cccc(CC2(CO)CCCN(c3ccc(-c4nccn4C)nn3)C2)c1 (centres undefined),20µM*,-10%,i,i,?
Cc1ccc(-c2ccccc2CN2CCC(C(=O)NC3CCCC3)CC2)cc1Cl,-15%,·,·,·,-15%
CNC(=O)[C@H]1C[C@]2(CCCCN(CCO)C2=O)N(C(=O)c2cccc(C#N)c2)[C@H]1c1ccco1,-6%,·,·,·,?
COc1ccc(Nc2ccc3c(n2)CN(Cc2ccc(F)cc2)C(=O)CO3)cn1,89µM*,-23%[70.6 µM],-7%[88.5 µM],i,?
COCCN1CCCCCC(O)c2cc(C(=O)NCCCN3CCCc4ccccc43)ccc21 (centres undefined),40µM*,-8%,?,i,?
O=C1NC2(CCN(Cc3ccccc3)CC2)COc2ccccc21,?,15%[70.6 µM],i,i,?
COCCN1C(=O)[C@@H]2C[C@@H](CN2Cc2ccc3ccccc3n2)Oc2ccccc21,?,-16%[70.6 µM],-18%[88.5 µM],?,100µM*
Cc1noc(C)c1-c1cc2cc(CN(C)C)oc2c(NCCc2ccccc2)n1,56µM*,-4%[70.6 µM],?,i,45µM*
Cn1c2c(c3ccccc31)CN(C(=O)Nc1cccc(Br)c1)CC2,?,-9%,-25%,?,32µM*
Cc1cc(C)c(CNC(=O)c2nc(-c3cccnc3)cc3c2ccn3C(C)C)c(=O)[nH]1,100µM*,-4%[70.6 µM],i,i,?
COC(=O)C1=C(C)N=C2SC=C(CC(=O)N3CCCC(C(N)=O)C3)N2C1c1cccc(Cl)c1 (centres undefined),-22%,?,?,i,-23%
O=C(C[C@@H]1CCNC[C@@H]1Cc1cc(COc2ccccc2)on1)NCc1ccccc1,79µM*,-26%[70.6 µM],3%[88.5 µM],i,?
Cc1ccccc1-c1cnc2n[nH]c(-c3ccc4c(c3)OCO4)c2n1,45µM*,-18%[70.6 µM],?,i,25µM*
COc1ccc(Nc2ccnc(N3CCN(C(=O)NC(C)C)CC3)n2)cc1,?,·,i,·,?
CC(=O)Oc1ccccc1C(=O)Nc1ccc2c(c1)CN(Cc1ccc(Cl)cc1)C(=O)C(C)O2 (centres undefined),?,?,-6%,i,25µM*
O=C(c1ccc(Cl)cc1)N1CCN(c2ccc3nnc(-c4ccccc4)n3n2)CC1,?,·,·,·,45µM*
O=C(COc1ccccc1)NC[C@H]1COCc2nc3cc(F)ccc3n21,79µM*,?,0%[88.5 µM],i,?
COc1ccc(Nc2ccnc(N3CCCC(C(=O)NCCc4ccc(F)cc4)C3)n2)cc1 (centres undefined),32µM*,·,i,·,25µM*
C=CCNC(=O)Nc1nc2c(s1)C[C@]1(C)CC[C@@H]3[C@H](OC(=O)[C@H]3C)[C@H]1[C@@H]2C,?,-19%[70.6 µM],-21%[88.5 µM],16µM*,-10%[174 µM]
COc1cccc(-c2cc3c(=O)n(CCNC(=O)C(C)Oc4ccccc4)ccn3n2)c1 (centres undefined),45µM*,?,2%,?,?
SMILES,HEK293 tox,hNpr1 antagonist,GPT2 inh,FLuc inh,3T3 cytotox
O=C(Cc1cccc(Cl)c1)N1CCN(c2nccc(Nc3ccccc3Cl)n2)CC1,35µM*,·,i,·,14µM*
O=C(C1CCCN1C(=O)c1ccccc1)N1CCC(N2Cc3ccccc3C2=O)CC1 (centres undefined),3%,·,-8%,·,4%
CCCn1c(C)cnc1CC1CCCN(C(=O)c2ccc(OC)cc2)C1 (centres undefined),4%,-1%,i,i,-19%
O=C(NCCCc1ccncc1)C1CC12CCN(C(=O)c1cccc(C(F)(F)F)c1)CC2 (centres undefined),-17%,3%,-11%,i,-9%
COc1ccc(NC(=O)CCC2CCN(S(=O)(=O)c3ccccc3C)CC2)c(OC)c1,?,·,i,·,?
CCCN1CCCC12Cc1ccccc1CN(C(=O)C(C)C)C2 (centres undefined),89µM*,·,4%,·,?
COc1ccc(OC)c(NC(=O)CC2CCCCN(Cc3ccccc3)C2=O)c1 (centres undefined),?,·,i,·,?
CC1=C[C@@H](CN2CCC(C(N)=O)CC2)[C@H](C(C)C)C[C@H]1Cc1nnc(C(C)(C)C)o1,?,-4%[70.6 µM],-2%[88.5 µM],i,?
CNC(=O)[C@H]1C[C@]2(CCCCN(CCO)C2=O)N(C(=O)Cc2cccs2)[C@H]1c1ccco1,35µM*,·,·,·,?
C#CCNC(=O)c1nc(-c2cccc(F)c2)c2cnccn12,63µM*!,-27%[70.6 µM],-3%[88.5 µM],i,?
O=C(Nc1ccccc1)c1ccc(Cn2ccn3nc4c(c3c2=O)CCCC4)cc1,16µM*,-2%,i,i,?
C=C1CC23CC1CCC2C12OC(=O)C(C)(CCC1O)C2C3C(=O)O (centres undefined),·,·,i,·,·
Cc1csc(NC(=O)c2cnc3c(c2)N([S+](=O)([O-])c2cccnc2)CCC3)n1,-13%[172 µM],6%[70.6 µM],-10%[88.5 µM],i,100µM*
COC(=O)[C@@H]1Cc2c([nH]c3ccccc23)[C@H]2C[C@@H](NCc3cccs3)C[C@@H](c3ccc(F)cc3)N21,?,0%,1%,i,79µM*
Cc1nn2c(c1-c1ccccc1OCc1ccccc1)N(Cc1cccc(O)c1)CCC2,28µM*,?,i,i,25µM*
CCn1c(CO)nnc1C1CC(NC(=O)c2cnn3cc(C)cnc23)C1 (centres undefined),-2%,5%,3%,i,1%
CCOc1ccc(C(=O)N2CCCN(c3cc(-c4ccc(OC)cc4)[nH]n3)CC2)cc1OCC,?,-6%,i,i,-2%
Cc1nn2c(c1-c1cccnc1N1CCOCC1)N(Cc1ccccc1)CCC2,63µM*,-27%[70.6 µM],-18%[88.5 µM],i,?
C[C@H]1[C@@H]2[C@@H](O)C([C@H](C)C(=O)N3CCCC3)CC[C@@]2(C)CC[C@@H]1NC(=O)c1ccccc1 (some centres undefined),-23%[172 µM],-1%[70.6 µM],i,i,-18%[174 µM]
